Measured values reported in PMC10726135, “HNF4α isoforms regulate the circadian balance between carbohydrate and lipid metabolism in the liver”.
The full ranking holds about 18,000 sequences; the median of “log2 normalized intensity” is about 0.36, and the highest 2% start at about 7.3. For the sample, the highest values were picked, then their nearest neighbours and some sequences at random.

These sequences were tested against T1, HNF4alpha8 (COS-7 nuclear extract) (Homo sapiens, UniProt P41235-5 1-452) (assay: protein-binding microarray; COS-7 nuclear extract on double-stranded Agilent 4x180k PBM; binding buffer, salt, pH and temperature not given in the material; high values mean tight binding). Details: chain copies: 2; label: 3' end of strand 1 on the slide; dsDNA, one strand shown.
T1 sequence: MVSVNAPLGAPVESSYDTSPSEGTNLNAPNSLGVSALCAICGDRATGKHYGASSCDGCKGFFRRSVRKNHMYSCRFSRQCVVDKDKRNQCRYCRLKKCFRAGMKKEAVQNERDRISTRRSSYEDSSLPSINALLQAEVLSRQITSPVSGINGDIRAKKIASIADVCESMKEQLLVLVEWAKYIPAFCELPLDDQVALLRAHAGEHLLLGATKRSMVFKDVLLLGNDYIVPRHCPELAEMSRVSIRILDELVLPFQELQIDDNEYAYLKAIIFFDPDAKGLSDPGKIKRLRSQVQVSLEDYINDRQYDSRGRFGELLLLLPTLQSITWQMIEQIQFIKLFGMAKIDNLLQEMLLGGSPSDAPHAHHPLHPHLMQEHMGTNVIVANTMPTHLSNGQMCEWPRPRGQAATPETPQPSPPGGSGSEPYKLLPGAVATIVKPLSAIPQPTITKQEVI
Summary of the method: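 The binding signal is Agilent software's gProcessedSignal after background correction and normalization. Arrays were a custom Agilent SurePrint G3 4x180k design of double-stranded ~60-nt oligonucleotides with ~44,000 test sequences in quadruplicate, probed with nuclear extracts of COS-7 cells transiently expressing a human HNF4α isoform. Scans were made at 2-µm resolution on an Agilent G2565CA scanner.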

Row | Sequence | binding signal [log2 normalized intensity]
1 | TACATTTTGCTCTGTTGTGTCAAAGGTCACGCCTAGGGAGATTAGAGTATCGGTCGA | 7
2 | GTGACCTTTGACCTCTGGCCTTTGCAGTTAGCCTAGGGAGATTAGAGTATCGGTCGA | 8.79
3 | GTGTGGGACTTTGGTCTGCTGAGTCTCATGGCCTAGGGAGATTAGAGTATCGGTCGA | 2.52
4 | GCAGGGGATGCCCTTTGACCTCTGCTTCCTGCCTAGGGAGATTAGAGTATCGGTCGA | 8.67
5 | CTTTCTTTGTCTGTGTAGACTCATCTGGTGGCCTAGGGAGATTAGAGTATCGGTCGA | 1.89
6 | ATCCTGCAGTTCCTGATCTTTGACCTGGAGGCCTAGGGAGATTAGAGTATCGGTCGA | 6.23
7 | TTCCCTAAGATTCTGGTCAAAGGTCAATGAGCCTAGGGAGATTAGAGTATCGGTCGA | 8.22
8 | CAAGTTGGTTTACATTCTTAGAAGATAAAGGCCTAGGGAGATTAGAGTATCGGTCGA | 0.323
9 | CATTCACATGACCTTTGTCCGTTCCTGCCTGCCTAGGGAGATTAGAGTATCGGTCGA | 6.63
10 | AAACGCTGAAGTCTCAAAGTTCACCACTTTGCCTAGGGAGATTAGAGTATCGGTCGA | 3.3
11 | GGAGGGAACAGCAAGACTTTGGCCCTGCAGGCCTAGGGAGATTAGAGTATCGGTCGA | 0.278
12 | GAGGTCTGGACCCTTGGCACTTTCACGATAGCCTAGGGAGATTAGAGTATCGGTCGA | 1.79
13 | GTTTCTCAAGTGATCGAAGGTCAACTTATCGCCTAGGGAGATTAGAGTATCGGTCGA | 4.63
14 | TGTGCTAGATACTGGAGATATGTTGCTGGAGCCTAGGGAGATTAGAGTATCGGTCGA | 0.67
15 | AGGTCGCAAGCACTGGCTCTGGGGTCAAAGGCCTAGGGAGATTAGAGTATCGGTCGA | 4.08
16 | CTTTTCTGCTTTTGGAATTTGACCTCATTTGCCTAGGGAGATTAGAGTATCGGTCGA | 7.55
17 | TCCATCATTTTTCTCTCTTGGACTCTTGGAGCCTAGGGAGATTAGAGTATCGGTCGA | 4.92
18 | AAACTTATCTTGTGACCTTTGACTCATTATGCCTAGGGAGATTAGAGTATCGGTCGA | 7.16
19 | CCTTGGGTCTGTAATCTCACAACTCAGAAGGCCTAGGGAGATTAGAGTATCGGTCGA | -0.129
20 | GTATTAACATGTAAATATGACCTTTGCTTTGCCTAGGGAGATTAGAGTATCGGTCGA | 7.1
21 | GACTGACCTTTGATCATTTGAGGGTGACACGCCTAGGGAGATTAGAGTATCGGTCGA | 6.1
22 | GGTGAGTCTTTGCCCCTGGACTTTGAATTTGCCTAGGGAGATTAGAGTATCGGTCGA | 5.75
23 | AGTGGACTTTGACCTTGTTTTCAATGACTAGCCTAGGGAGATTAGAGTATCGGTCGA | 7.8
24 | CTCATTCCTATTCGGTGCTGACCTTTGTTCGCCTAGGGAGATTAGAGTATCGGTCGA | 8.62

Row | Sequence | binding signal [log2 normalized intensity]
25 | CTCTCCAAGCCAGAAAGATGTTTGCCCCAAGCCTAGGGAGATTAGAGTATCGGTCGA | 2.94
26 | GGCTAGACTTTAACCCCCTTGTCTTCCTCAGCCTAGGGAGATTAGAGTATCGGTCGA | 4.16
27 | CTTTATACCTGTACGTTACTCTGTACCTCGGCCTAGGGAGATTAGAGTATCGGTCGA | 1.8
28 | TAAGATACGAAGGGTTTAAAGGGCAGAAGAGCCTAGGGAGATTAGAGTATCGGTCGA | 2.39
29 | TAAGGAGCTGAGTCATAGTGGACTTTGCCTGCCTAGGGAGATTAGAGTATCGGTCGA | 7.86
30 | TGGGGACCTTTGGGCTCTGACCCGAAGGGTGCCTAGGGAGATTAGAGTATCGGTCGA | 2.6
31 | GGCTGCAGAGGTTTCGCAAGGACGTGACCTGCCTAGGGAGATTAGAGTATCGGTCGA | 3.33
32 | TTGATTTAACATTTGTGATCTGGCACAAATGCCTAGGGAGATTAGAGTATCGGTCGA | 0.366
33 | TCGAATGGTATGCTAGAGTACTTGGACTTTGCCTAGGGAGATTAGAGTATCGGTCGA | 7.5
34 | TTGAGCTGGATGACCTTTGTCCTGGCACAAGCCTAGGGAGATTAGAGTATCGGTCGA | 8
35 | CAGATAATTACCTGGACTCTAGAGCCAGACGCCTAGGGAGATTAGAGTATCGGTCGA | 1.75
36 | TTTTCCTTGGCTGTGCTGCCCTTTGCCCTTGCCTAGGGAGATTAGAGTATCGGTCGA | 8.52
37 | CATAGCAAGAGTGACCTTTGCTCCAGTTCCGCCTAGGGAGATTAGAGTATCGGTCGA | 8.19
38 | CGACCTCCCCGTCACCCTCCCCGCCACCCCGCCTAGGGAGATTAGAGTATCGGTCGA | 7.01
39 | GATATTTAACCTTTGATCTGTAAGCTCTCTGCCTAGGGAGATTAGAGTATCGGTCGA | 5.39
40 | CCAGCTAGAAGCAGTGGGACAAAGGTCACAGCCTAGGGAGATTAGAGTATCGGTCGA | 6.82
41 | TGCCTTATCTGGTTCAAAGGTCATTTCTGCGCCTAGGGAGATTAGAGTATCGGTCGA | 7.61
42 | CCGTCTCTCACCAAATCCCTGCCCACATCCGCCTAGGGAGATTAGAGTATCGGTCGA | 2.23
43 | AAGACTTTGGACTTTGGACCTGAGGCTTTTGCCTAGGGAGATTAGAGTATCGGTCGA | 10.3
44 | CTTTCATCTTTGCGGTGAGCATTTGTTTAGGCCTAGGGAGATTAGAGTATCGGTCGA | 0.99
45 | CAAAGCATAGCAAGAGTGACCTTTGCTCCAGCCTAGGGAGATTAGAGTATCGGTCGA | 9
46 | TCCTTCAGCGTGAACTTTGACATGAGAGAAGCCTAGGGAGATTAGAGTATCGGTCGA | 4.21
47 | GGGTGGGGTGCTGCCTTTCCTGTGACTTTTGCCTAGGGAGATTAGAGTATCGGTCGA | 2.09
48 | CTTGGACTTTAACCTTTAGATTACTAGGAAGCCTAGGGAGATTAGAGTATCGGTCGA | 6.61
